High-throughput results from PubChem.
This is a sample that favours compounds with a hit; in the whole collection about 0.039% have one here.
MBNL1-CUG inh: blocks human MBNL1 binding to CUG repeat RNA. Q9NR56. Potency, µM (titrated, usually from 57.5 µM), for the others: at the top dose activity change, negative = inhibition, hits mostly inhibitors. 0.036% of 280,000 active. TR-FRET MBNL1-His/biotin-(CUG)12 binding, 665/545 ratio; active = well fitted inhibition curve with a large enough effect in the signal ratio, with a control signal flat, not every such curve was filed as active; inconclusive = small, poorly fitted or top-dose-only effect, or effect the other way, or a change in a side signal; inactive = no such curve, though single readings can be large or run the other way; the % refers to the signal ratio; also: potency is read from the fitted curve at half-maximal effect; % is scaled to controls: 0 for no effect and ±100 for the full control effect
Target sequence (Q9NR56 whole entry, looked up): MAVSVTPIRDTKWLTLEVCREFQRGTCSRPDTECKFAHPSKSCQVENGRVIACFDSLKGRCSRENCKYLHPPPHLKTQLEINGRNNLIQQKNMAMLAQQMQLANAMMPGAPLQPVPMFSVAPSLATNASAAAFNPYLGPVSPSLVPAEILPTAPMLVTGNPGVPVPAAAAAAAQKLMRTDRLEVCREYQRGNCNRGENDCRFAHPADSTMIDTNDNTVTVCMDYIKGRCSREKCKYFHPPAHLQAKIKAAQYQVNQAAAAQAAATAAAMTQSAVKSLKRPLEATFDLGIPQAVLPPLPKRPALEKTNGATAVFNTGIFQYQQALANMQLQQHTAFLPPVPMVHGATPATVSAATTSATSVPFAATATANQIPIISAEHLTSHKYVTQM
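Inhibition of protein-RNA binding appears as loss of TR-FRET between terbium anti-His antibody on MBNL1-His and streptavidin-XL665 on biotin-(CUG)12. Activity is normalized to buffer-only and uninhibited-complex controls.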
LMNA splice mod: LMNA splicing modulation; AID 1487; HeLa LMNA splicing GFP/RFP minigene ratio, 48 h; Potency, µM (top dose mostly 46.1 µM), without a hit: at the top dose ratio change, negative = inhibition, usual class: inhibitors; 0.01% of 200,000 active; active = well fitted inhibition curve with a large enough effect in the signal ratio, with a control signal flat, not every such curve was filed as active; inconclusive = small, poorly fitted or top-dose-only effect, or effect the other way, or a change in a side signal; the % refers to the signal ratio; also: potency is read from the fitted curve at half-maximal effect; % is scaled to controls: 0 for no effect and ±100 for the full control effect
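Read-out is the ratio of GFP to DsRed2 object intensity, acquired by 488 nm laser-scanning cytometry on HeLa lamin A-EGFP minigene reporter cells. Compound incubation 48 hrs at 37 °C in Opti-MEM with 2% FBS; DMSO 0.5% final.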
CBFb RUNX1 block: blocks binding between human CBF-beta and RUNX1; Q01196+Q13951; AlphaScreen CBFb-His/RUNX1-biotin binding, biochemical; Potency, µM (top dose mostly 59.8 µM), for inactives: at the highest dose activity, negative = inhibition, hits mostly inhibitors; 230,000 tested, under 10 active; also: % of control where 0% means no effect
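Inhibition was taken as any reduction in AlphaScreen signal from the CBF-beta–RUNX1 pair (His and biotin tags, 30 nM each), measured after compound (15 min) and bead (90 min) incubations at room temperature.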
MBNL1 TRFRET: confirmation of inhibitors of human MBNL1-poly(CUG) RNA binding. shares compounds with MBNL1-CUG inh. Potency, µM (doses to about 57.6 µM), inactives show at the highest dose activity change, negative = inhibition, actives largely listed as inhibitors. 50% of 140 active. TR-FRET MBNL1-His / biotin-(CUG)12 binding, 60 min
MBNL1 AlphaScrn: MBNL1-CUG RNA binding inhibition, AlphaScreen validation | shares compounds with MBNL1-CUG inh | AlphaScreen MBNL1-His / biotin-(CUG)12 binding | Potency, µM (top dose mostly 57.7 µM), for the others: at the top dose activity, negative = inhibition, usual class: inhibitors | 30% of 140 active | AID 493205
MBNL1 HTRF CS: MBNL1-CUG RNA binding inhibitor counterscreen activity; shares compounds with MBNL1-CUG inh; His-Menin/biotin-MLL peptide TR-FRET counterscreen; Potency, µM (titrated, usually from 57.6 µM), for the others: at the highest dose activity, negative = inhibition, most hits filed as inhibitors; 20% of 120 active
Starred values were filed as active, the others as inactive; [ ] = another dose, or the depositor's remark. Unless noted, calls follow the shape of the dose curve; as a rule, active = well fitted curve in the direction sought with a large enough effect; inconclusive = small, poorly fitted or top-dose-only effect, or another doubt; inactive = no such curve, though single readings can be large; an effect the other way counts as inactive or inconclusive.

`O=C(N/N=C\c1ccccc1O)c1ccccc1O` gave CBFb RUNX1 block 4%[21.7 µM].
Screening O=C(c1cccn2c(=O)c3cc(Cl)ccc3nc12)N1CCN(c2ccccc2F)CC1 returned LMNA splice mod 0%[46 µM].
`CCOC(=O)CCCCC(=O)c1[nH]c(=O)[nH]c1CN1CCOCC1` gave MBNL1-CUG inh 2.2µM*, LMNA splice mod 10%, CBFb RUNX1 block -14%, MBNL1 TRFRET 4.1µM*, MBNL1 AlphaScrn 0.92µM* and MBNL1 HTRF CS 16µM*.
`CCOC(=O)CCCCC(=O)c1[nH]c(=O)[nH]c1CSc1nc(C)cc(=O)[nH]1` gave MBNL1-CUG inh 1.8µM*, LMNA splice mod -1%, CBFb RUNX1 block -24%, MBNL1 TRFRET 0.52µM*, MBNL1 AlphaScrn 0.073µM* and MBNL1 HTRF CS 3.7µM*.
Screening COc1cccc(NC(=O)CN2C=NS(=O)(=O)c3ccccc32)c1 returned LMNA splice mod -4%[46 µM].
For CCOC(=O)CCCCC(=O)c1[nH]c(=O)[nH]c1C[n+]1ccccc1 the results were MBNL1-CUG inh 32µM*, LMNA splice mod -2%[46 µM], CBFb RUNX1 block -8%, MBNL1 TRFRET 16µM*, MBNL1 AlphaScrn 3.3µM* and MBNL1 HTRF CS inconclusive.
Screening CCOc1ccc(OCC)c(NC(=O)c2cnc3c(-c4ccccc4)c(C)nn3c2C)c1 returned LMNA splice mod -10%[46 µM].
Screening Cc1cccc(C)c1NC(=O)CCCN1CC(C)OC(C)C1 (stereo not drawn) returned MBNL1-CUG inh -9%, LMNA splice mod 8% and CBFb RUNX1 block -1%.
For COc1cc(NC(=O)Nn2cnnc2)cc(OC)c1OC the results were MBNL1-CUG inh -10%.
For CCOC(=O)c1c(C)[nH]c(C(=O)CN2CCOCC2)c1C the results were MBNL1-CUG inh -6%, LMNA splice mod 2% and CBFb RUNX1 block -1%.
For CC(=O)Nc1nonc1-c1nnc(SCC(=O)Nc2ccccc2)n1-c1ccccc1 the results were LMNA splice mod 5%[46 µM].
COCCNC(=O)CCC1CCN(Cc2ccc(-c3ccccc3)cc2)CC1 was read as MBNL1-CUG inh 16µM*, MBNL1 TRFRET 6.5µM*, MBNL1 AlphaScrn 4% and MBNL1 HTRF CS 8.2µM*.
For OC(COc1ccc(CNCc2cccnc2)cc1)CN1CCc2ccccc2C1 (stereo not drawn) the results were MBNL1-CUG inh -1%, LMNA splice mod 16%[46 µM] and CBFb RUNX1 block -1%.
Screening N#Cc1c(-c2ccccc2)nc(SCC(=O)N(c2ccccc2)c2ccccc2)[nH]c1=O returned MBNL1-CUG inh inconclusive, LMNA splice mod -12% and CBFb RUNX1 block -6%.
CCc1ccc(N2CC(c3nnc(NC(=O)c4ccco4)s3)CC2=O)cc1 (stereo not drawn) was read as LMNA splice mod 11%[46 µM].
For COc1ccc(CCNC(=O)C2CC(=O)N(c3ccc(Br)cc3)C2)cc1OC (stereo not drawn) the results were MBNL1-CUG inh -7%, LMNA splice mod inconclusive and CBFb RUNX1 block 3%.
Screening O=c1c(O[C@@H]2O[C@H](CO)[C@H](O)[C@H](O)[C@H]2O)c(-c2ccc(O)c(O)c2)oc2cc(O)cc(O)c12 returned MBNL1-CUG inh inconclusive, LMNA splice mod inconclusive and CBFb RUNX1 block 4%.
`C/C1=C2N=C(/C=C3N=C(/C(C)=C4\[N-][C@@](C)([C@@H]5N=C1[C@](C)(CCC(=O)NCC(C)OP(=O)(O)O[C@H]1[C@@H](O)[C@@H](n6cnc7cc(C)c(C)cc76)O[C@@H]1CO)[C@H]5CC(N)=O)[C@@](C)(CC(N)=O)[C@@H]4CCC(N)=O)[C@@](C)(CC(N)=O)[C@@H]\3CCC(N)=O)C(C)(C)[C@@H]/2CCC(N)=O.CC(=O)O.[Co]` (stereo partly drawn) gave MBNL1 HTRF CS 94%.
COc1ccc(-n2c(SCC(=O)NCc3ccccc3)nc3c([nH]c4ccccc43)c2=O)cc1 was read as LMNA splice mod -2%[46 µM].
CC(=O)Nc1ccc(NC(=O)c2cc(-c3cc(C)c(C)cc3O)n[nH]2)cc1 was read as MBNL1-CUG inh 10µM*, MBNL1 TRFRET inconclusive, MBNL1 AlphaScrn 41µM* and MBNL1 HTRF CS -2%.
CCOC(=O)CCCCC(=O)c1[nH]c(=O)[nH]c1C[n+]1ccc(C)cc1 was read as MBNL1-CUG inh inconclusive and CBFb RUNX1 block 0%.
Screening O=S(=O)(NCCc1csc2nc(-c3ccc(Cl)cc3)nn12)c1ccc(Oc2ccccc2)cc1 returned LMNA splice mod -6%[46 µM].
`O=C(Nc1ccc(F)cc1)Nn1cnnc1` gave MBNL1-CUG inh -23%.
C[C@@H]1O[C@@H](OC[C@H]2O[C@@H](Oc3c(-c4ccc(O)c(O)c4)oc4cc(O)cc(O)c4c3=O)[C@H](O)[C@@H](O)[C@@H]2O)[C@H](O)[C@H](O)[C@H]1O was read as MBNL1-CUG inh inconclusive, LMNA splice mod -2%, CBFb RUNX1 block -28%, MBNL1 TRFRET inconclusive, MBNL1 AlphaScrn inconclusive and MBNL1 HTRF CS 17%.
Cc1ccc(C)c(CSc2nnc3[nH]c(=O)cc(-c4ccccc4)n23)c1 was read as LMNA splice mod 4%[46 µM].
C=C1CC2COC(=O)C2(Cc2ccc3ccccc3c2)C1 (stereo not drawn) was read as CBFb RUNX1 block 28%.
Screening COc1ccccc1N1CCN(CC(=O)Nc2ccc(-n3cnnn3)cc2)CC1 returned MBNL1-CUG inh -17%, LMNA splice mod 6%[46 µM] and CBFb RUNX1 block 3%.
c1csc(C(c2nnnn2C2CCCCC2)N2CCCC3(CCCCC3)C2)c1 (stereo not drawn) was read as MBNL1-CUG inh 25µM*, LMNA splice mod 3%, CBFb RUNX1 block 9%, MBNL1 TRFRET -19%, MBNL1 AlphaScrn -21% and MBNL1 HTRF CS -4%.
CCOC(=O)CCCCC(=O)c1[nH]c(=O)[nH]c1CSCCO was read as MBNL1-CUG inh 3.5µM*, LMNA splice mod -3% and CBFb RUNX1 block inconclusive.
For Cc1cc(C)cc(NC(=O)c2sc3nc(-c4ccccc4)cn3c2C)c1 the results were LMNA splice mod -11%[46 µM].
COc1ccc(C)cc1NS(=O)(=O)c1cnc(N)nc1 was read as LMNA splice mod -3%[46 µM].
COc1ccc(C)cc1S(=O)(=O)Nc1ccc(F)c(Cl)c1 was read as MBNL1-CUG inh 25µM*, LMNA splice mod -7%, CBFb RUNX1 block 9%, MBNL1 TRFRET -3%, MBNL1 AlphaScrn -11% and MBNL1 HTRF CS -3%.
COc1ccc(C(c2c(C)[nH]n(-c3ccccc3)c2=O)c2c(C)[nH]n(-c3ccccc3)c2=O)cc1OC was read as MBNL1-CUG inh 40µM*, LMNA splice mod -15%, CBFb RUNX1 block -10%, MBNL1 TRFRET inconclusive, MBNL1 AlphaScrn inconclusive and MBNL1 HTRF CS 4%.
COc1ccc(CCNC(=O)C2CC(=O)N(c3ccccc3)C2)cc1OC (stereo not drawn) was read as MBNL1-CUG inh 11%, LMNA splice mod -12%, CBFb RUNX1 block 26%, MBNL1 TRFRET -5%, MBNL1 AlphaScrn -2% and MBNL1 HTRF CS 1%.
Screening Cc1cc(O)c(-c2cc(C(=O)Nc3cccnc3)[nH]n2)cc1C returned CBFb RUNX1 block 10%.
COC(=O)C(CCSC)NC(=O)Cn1ncc2c([nH]c3ccccc32)c1=O (stereo not drawn) was read as LMNA splice mod -5%[46 µM].
CSc1ncc(C(=O)Nc2cccc(Cl)c2C)c(-c2ccccc2)n1 was read as LMNA splice mod 29%[46 µM].
